Measurements taken from the supplement of paper PMC3724861.
Only a selection was taken, and hits are over-represented in it overall. No count for the full screen is at hand.

These sequences were tested on T1, Caupolican (Caup) homeodomain DNA-binding domain (assay: PBM E-score (8-mer, recovered from the published 9-mer minima) (E-score (dimensionless, -0.5 to 0.5)); Drosophila protein; higher = stronger relative binding preference, active = 0.31 or more).
T1 sequence: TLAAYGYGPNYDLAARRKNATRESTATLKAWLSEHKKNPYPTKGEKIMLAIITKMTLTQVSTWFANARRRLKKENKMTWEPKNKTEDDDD
In short: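 Caup's homeodomain DNA-binding domain (residues 214-303) was made by in vitro transcription and translation and applied at 100 nM to custom-designed protein binding microarrays. Each value is an enrichment score that gives relative binding preference for a short DNA word, with higher meaning stronger. The 8-mer values were recovered from published 9-mer scores, each of which was the minimum of its two constituent 8-mer scores. A cutoff of 0.31 marks candidate sites.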

PBM E-score, inactive:
GAGTAATA 0.167, CTACAACC 0.281, TGGGGGAA -0.237, CAGACGCC -0.147, AAGTTATG 0.185, CATTACCA 0.119, GGCTTGGA -0.0906, CACGAACA 0.27, AGCATGCC -0.0456, CATCATGA 0.11, AACGATGC -0.051, AGCCTACT -0.116, AGGAACAC 0.193, ATAGGGTG -0.0464, GCAAAGGC -0.087, AAAGAAGC -0.0635, AGCACACG 0.042, CGATATTA 0.219, CTTCAGTC -0.0898, AGAACAAT 0.21, CTGTACGC 0.037, AAGGTTAG -0.0357, CTCGACAC 0.105, GTTAGTAA 0.177, GACTTGCA 0.0909, CATGAAGA 0.0832, GAGTAGTA 0.0893, ATTTCCTG 0.0432, GAATACAC 0.25, GTCATTTA 0.184, ACCGCGTC -0.0819, GCGTACAA 0.256, ACGTCGAG -0.0187, GAATGTTA 0.234, TAAAAAGA 0.0988, GGGATTGA -0.0471, TATAACAA 0.306, ACGCAACA 0.215, ACTCCGAG -0.0336, CGCCCCTA -0.159, ACGTGTGC 0.0653, ACTTGTCG 0.266, GGTAAACA 0.213, ATCGGGGG -0.264, ATTACAAT 0.298, TAAATATA 0.187, ATCGGTAC 0.0373, TAATTATA 0.234, ATAAACAG 0.147, CCAACAAC 0.178, ATATGTCG 0.302, AAGAACAA 0.259, GCCTCACC -0.232, GGACAAGA 0.264, CTACACGA 0.295, GCCCCGGC -0.316, CACACTGC -0.0174, GTTAGTGA 0.152, ATAACACA 0.305, CACAACAA 0.29, CAAGTACC 0.159, GATCGCAC 0.0699, GCATGCAC 0.0682, AATCCCTA 0.0149, TCTCGAGA 0.0237, CGTTAACA 0.164, ATGGGAAC 0.0233, ACTACAAA 0.256, AGAACAGA 0.16, GCAGTCCC -0.194, AGTATCTA 0.166, CGATATTC -0.0778, ACATACGT 0.206, GATGTAAA 0.305, AGGAGGAG -0.188, CACTCTTC 0.0141, TTTGAAAA 0.105, AAAATGTT 0.249, GGCGACAA 0.138, CCGTACAC 0.199, CCGCTACA 0.0971, TAATACAA 0.278, TCATGCCA 0.0318, CAACAAAG 0.159, AGATCGCC -0.108, AAGTGGCT -0.132, GGCTTAGA -0.112, AACATTGG 0.159, TGACAAAA 0.186, CCTCCGCA -0.12, CTCTGGGC -0.214, GTCATCTA 0.0593, CCCGTGTA 0.25, AAGCACTG 0.0317, GATCGGCA -0.0784, GCATTTAA 0.11, AAGTATCG 0.134, CGCTCAGC -0.138, TATGTTGA 0.288, CACCCTAG -0.0221, CAAAGTAC 0.172, AAATGTAC 0.279, ACGACTTC 0.0231, CAGTACAC 0.288, CCGCAGCC -0.25, ACAGTTTC 0.0345, ATACATTA 0.219, CAGATGCG -0.00655, CTAACGAG 0.0026, ACAGTACG 0.0926, AAACACTA 0.193, CTGTAAAA 0.121, GTGTATCA 0.276, CGCATTGA -0.0262, ACACCCTC -0.0435, CACATGCG 0.023, ACGAACAA 0.298, ACCCGCAG -0.142, ATCAAGAT 0.0803, GAACACCA 0.195, GTTATTTA 0.201, CGTGTCAA 0.282, AACGATGG -0.0529, CTATGCTC 0.0374, GTCAATCA 0.0914, CGTATGTA 0.289, GATGTTCC 0.281, ACTCCTTG 0.0436, CCCCTTCG -0.25, GACACGAA 0.224, CTCATGGA 0.0584, ATAGCTCA -0.0365, GAATAGCC -0.146, ATAGACAG 0.16, AACGACTG 0.0234, ATTAGTGA 0.107, TCCACACA 0.0566, CGTAAAAC -0.0282, CTTGAAGA -0.0903, CGATTACG 0.101, CCACCGGC -0.281, GCGGTTCA -0.101, GCCGTCCC -0.25, CGTTGTTA 0.305, ACTAGTGA 0.113, CTGTACTC 0.082, AAGTGTAG 0.17, CAGGTCGG -0.0619, CACATGCA 0.166, AGTGAATG 0.0689, AAAGTTGT 0.17, ACCGTCCT -0.0635, AGTGGTGG -0.0979, CGAATTGC -0.0371, GAGACACC -0.0907, GAGTGCAA 0.065, ATCATGGC -0.0613, CCAAACGG -0.223, AATCCGGC -0.121, ATTTGTAG 0.239, CAGTACAA 0.304, CCGCATCC -0.16, CCCATAAC 0.0433, AGTTGTCG 0.235, CCAGTCAG -0.104, ATCCCCAC -0.0707, AGCTTCAC -0.0515, AATACAAC 0.305, GAGTAACC -0.034, CAATTAGA 0.0523, ACCCGCAT 0.00073, CAATGACC 0.065, ACTATCAG 0.083, CGAACGTC -0.121, AGACGGAC -0.0361, CTATGTTC 0.31, AAACTTTC -0.0217, CATGACAG 0.151, ACAGTTTG 0.0438, CGTTTGCC -0.0961, CTCCGTGA -0.0581, CAGTTAGA -0.0838, ACAGGAGT 0.0982

PBM E-score, active:
GTACTACA 0.376, ACATGTCA 0.461, ACGTACAT 0.337, TGTACACA 0.407, AACTACAC 0.355, GACAAGAC 0.325, GCTTGTAC 0.38, AATGTACA 0.407, ATGACATA 0.379, CATGACAC 0.363, GTATGTAA 0.369, GTACACAA 0.338, AGATGTAA 0.336, ACATGTAG 0.476, CGTGTACC 0.35, CGTACAAG 0.37, ACATGCAA 0.323, TAAGTACA 0.332, ATCTTGTA 0.375, TAACAACA 0.406, CATGTCAC 0.446, ACAAGGTA 0.335, ATGTTACC 0.331, ACGATGTA 0.36, ACTTGTAT 0.391, TAGTTACA 0.311, TACACGAA 0.371, TGACATCA ≥ 0.333, GCATGTAC 0.413, GTGTTATA 0.334, AGACATGA 0.341, ACATACAC 0.352, CCTTGTAC 0.399, ACTATGTA 0.312, CCATGTCG 0.362, AAACACGA ≥ 0.351, ACTACATC 0.33, CAAGTACA 0.342, CACATGTA 0.42, GTACACGA 0.427, ATTAACAA 0.342, ACATGACT 0.374, TATGTCAA ≥ 0.359, AACATGGC 0.328, ATACATGG 0.422, TGTACAAA 0.384
